Results reported in PubChem BioAssay (Tox21).
“And” between values parts separate entries of the source, which are not always exact repeats. Equal values may be shown once. Inconclusive results are not listed. A structure can be active in one record and inactive in another. The source made the active and inactive calls. Unless noted, the call rests on the fitted dose curve; in most records, active means well fitted curve in the direction sought with a large enough effect in the repeat runs; inconclusive means weak or mixed curves; inactive means no such curve, though single readings can be large; an effect the other way counts as inactive or inconclusive.

Experiments:
[1] = qHTS assay for small molecule agonists of the p53 signaling pathway (AID 651631; calls by dose curve; further: nearly all actives have a fitted effect of over 15% in size)
Outline: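 We treat p53RE-bla HCT-116 cells with compounds for 16 h at 37 °C, add LiveBLAzer B/G FRET substrate for 2 h at room temperature, and measure fluorescence intensity.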

[2] = qHTS assay for small molecules that induce genotoxicity in human embryonic kidney cells expressing luciferase-tagged ATAD5 (AID 651632); further: nearly all actives have a fitted effect of over 15% in size
Outline: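 ATAD5-luc HEK293T, 2,000 cells/well; cpd or DMSO pin-transferred; 16 hr, 37C/5% CO2; Amplite 30 min RT; luminescence.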

[3] = qHTS assay for small molecule agonists of the p53 signaling pathway - cell viability (AID 651633; calls by dose curve;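 further: p53RE-bla HCT reporter cells with a stable beta-lactamase p53 reporter; series mostly up to about 83 µM; nearly all actives have a fitted effect of over 30% in size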)
Outline: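 p53RE-bla cells were treated with compound for 16 hours at 37 C. Cytotoxicity was then measured as CellTiter-Glo luminescence after 30 min at room temperature.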

[4] = qHTS assay for small molecules that induce genotoxicity in human embryonic kidney cells expressing luciferase-tagged ATAD5 - cell viability (AID 651634; calls by dose curve; further: nearly all actives have a fitted effect of over 25% in size)
Outline: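 Fluorescence from CellTiter-Fluor, reporting protease activity within live cells, served as the viability read-out. HEK293T cells carrying luciferase-tagged ATAD5 had been treated with compound for 15.5 hr at 37C.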

[5] = qHTS assay for small molecule disruptors of the mitochondrial membrane potential - cell viability (AID 720634; calls by dose curve; further: nearly all actives have a fitted effect of over 20% in size; further: potency means the concentration at half of the fitted maximal effect)
Outline: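 Cells: HepG2, 2,000/well, attached overnight. Compound 1 hr, 37 C/5% CO2. +m-MPI dye, +CellTiter-Glo 30 min RT. Readout: luminescence (ATP).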

[6] = qHTS assay for small molecule disruptors of the mitochondrial membrane potential (AID 720635); further: potency means the concentration at half of the fitted maximal effect
Outline: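 HepG2 cells exposed to compound 1 hr at 37C, then Mito-MPS dye 30 min. Ratio read of aggregate (540/590 nm) versus monomer (490/535 nm) fluorescence.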

[7] = qHTS assay to test for compound auto fluorescence at 590 nm (red) in HepG2 cells (AID 720674)
Outline: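 HepG2 cells, 2,000 per well in MEM with 10% FBS, attached overnight at 37 C, then got 23 nL compound or DMSO. After 1 hr at 37 C, 5% CO2, red fluorescence was read at 540/590 nm against Rose Bengal sodium as reference.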

[8] = qHTS assay to test for compound auto fluorescence at 535 nm (green) in HepG2 cells (AID 720675)
[9] = qHTS assay to test for compound auto fluorescence at 460 nm (blue) in HEK293 cells (AID 720678)
Outline: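 Blue read-out at excitation 405 nm and emission 460 nm follows overnight compound exposure of HEK293 cells at 37C in 5% CO2. Activity is given as auto fluorescence equivalency to triamterene.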

[10] = qHTS assay to test for compound auto fluorescence at 590 nm (red) in HEK293 cells (AID 720679)
Outline: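 Red channel, Ex/Em 540/590nm; signal expressed as equivalency to Rose Bengal sodium. HEK293, 2,000 cells/well, 10% dialyzed FBS; 23 nL compound pinned after 4-5 hr attachment; overnight 37C/5% CO2 before reading.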

Measured: Potency

C=CC#N
not listed: [10]
inactive: all other assays above

CN(C)CCC#N
not listed: [10]
inactive: all other assays above

Cc1ccc(N=C=O)cc1N=C=O
active: [6] 19.8 µM
not listed: [10]
inactive: all other assays above

N#Cc1cccc(C#N)c1
not listed: [10]
inactive: all other assays above

[N-]=[N+]=CC(=O)OC[C@H](N)C(=O)O
not listed: [10]
inactive: all other assays above

CNC(=O)O/N=C/C(C)(C)S(C)(=O)=O
not listed: [10]
inactive: all other assays above

OCc1ccco1
not listed: [10]
inactive: all other assays above

O=C/C=C/c1ccccc1
not listed: [10]
inactive: all other assays above

Cc1ccc(O)c(C)c1
not listed: [10]
inactive: all other assays above

C=CC(=O)OCCCCCC(C)C
not listed: [10]
inactive: all other assays above

O=C(O)C1C(C(=O)O)C2(Cl)C(Cl)=C(Cl)C1(Cl)C2(Cl)Cl (centres undefined)
inactive: all assays above

Cc1cccc(C)c1N
not listed: [10]
inactive: all other assays above

CSc1nnc(C(C)(C)C)c(=O)n1N
not listed: [10]
inactive: all other assays above

N#CN=C(N)N
not listed: [10]
inactive: all other assays above

Cc1ccccc1N
inactive: all assays above

COC(=O)Nc1cccc(OC(=O)Nc2cccc(C)c2)c1
active: [5] 7.7 µM | [6] 2.73 µM and 3.86 µM
not listed: [10]
inactive: all other assays above

COP(=S)(OC)Oc1ccc(SC)c(C)c1
active: [6] 53.9 µM and 27.3 µM
inactive and 24.3 µM (active): [5]
not listed: [10]
inactive: all other assays above

CNC(=O)Oc1cccc2ccccc12
active: [6] 13.3 µM
inactive: all other assays above

CC(C)(C)C(=O)CCl
not listed: [10]
inactive: all other assays above

N#Cc1ccccn1
not listed: [10]
inactive: all other assays above

O=C(O)C(Br)Br
not listed: [10]
inactive: all other assays above

Cc1cc(Cl)ccc1OC(C)C(=O)O (centres undefined)
not listed: [10]
inactive: all other assays above

CNC(=O)O/N=C(\SC)C(=O)N(C)C
not listed: [10]
inactive: all other assays above

OCC(O)CCl (centres undefined)
not listed: [10]
inactive: all other assays above

CCOc1ccc(N)cc1
not listed: [10]
inactive: all other assays above

O=[N+]([O-])c1cc([As](=O)(O)O)ccc1O
not listed: [10]
inactive: all other assays above

COP(=S)(OC)SCN1C(=O)c2ccccc2C1=O
not listed: [10]
inactive: all other assays above

Cl[C@H]1OCCO[C@@H]1Cl
not listed: [10]
inactive: all other assays above

C=CCN=C=S
not listed: [10]
inactive: all other assays above
